Measured values taken from the supplement of paper PMC11732987, “Enantioselective OTUD7B fragment discovery through chemoproteomics screening and high-throughput optimisation” (Communications Chemistry, 2025).

How the values were obtained:
Assay in all cases: log2 ratio of Biotin-Ahx-Ub-VS probe labelling (fragment/DMSO); higher = less target engagement (more negative = stronger competition), active = hit call of the paper (q ≤ 0.05, log2 ratio ≤ -1)
Conditions in all cases: compound concentration: 200 uM; treatment time: 3 h
USP34 = USP34 (UniProt Q70CQ2)
Chain of USP34 (Q70CQ2 whole entry, the tested form may be a part): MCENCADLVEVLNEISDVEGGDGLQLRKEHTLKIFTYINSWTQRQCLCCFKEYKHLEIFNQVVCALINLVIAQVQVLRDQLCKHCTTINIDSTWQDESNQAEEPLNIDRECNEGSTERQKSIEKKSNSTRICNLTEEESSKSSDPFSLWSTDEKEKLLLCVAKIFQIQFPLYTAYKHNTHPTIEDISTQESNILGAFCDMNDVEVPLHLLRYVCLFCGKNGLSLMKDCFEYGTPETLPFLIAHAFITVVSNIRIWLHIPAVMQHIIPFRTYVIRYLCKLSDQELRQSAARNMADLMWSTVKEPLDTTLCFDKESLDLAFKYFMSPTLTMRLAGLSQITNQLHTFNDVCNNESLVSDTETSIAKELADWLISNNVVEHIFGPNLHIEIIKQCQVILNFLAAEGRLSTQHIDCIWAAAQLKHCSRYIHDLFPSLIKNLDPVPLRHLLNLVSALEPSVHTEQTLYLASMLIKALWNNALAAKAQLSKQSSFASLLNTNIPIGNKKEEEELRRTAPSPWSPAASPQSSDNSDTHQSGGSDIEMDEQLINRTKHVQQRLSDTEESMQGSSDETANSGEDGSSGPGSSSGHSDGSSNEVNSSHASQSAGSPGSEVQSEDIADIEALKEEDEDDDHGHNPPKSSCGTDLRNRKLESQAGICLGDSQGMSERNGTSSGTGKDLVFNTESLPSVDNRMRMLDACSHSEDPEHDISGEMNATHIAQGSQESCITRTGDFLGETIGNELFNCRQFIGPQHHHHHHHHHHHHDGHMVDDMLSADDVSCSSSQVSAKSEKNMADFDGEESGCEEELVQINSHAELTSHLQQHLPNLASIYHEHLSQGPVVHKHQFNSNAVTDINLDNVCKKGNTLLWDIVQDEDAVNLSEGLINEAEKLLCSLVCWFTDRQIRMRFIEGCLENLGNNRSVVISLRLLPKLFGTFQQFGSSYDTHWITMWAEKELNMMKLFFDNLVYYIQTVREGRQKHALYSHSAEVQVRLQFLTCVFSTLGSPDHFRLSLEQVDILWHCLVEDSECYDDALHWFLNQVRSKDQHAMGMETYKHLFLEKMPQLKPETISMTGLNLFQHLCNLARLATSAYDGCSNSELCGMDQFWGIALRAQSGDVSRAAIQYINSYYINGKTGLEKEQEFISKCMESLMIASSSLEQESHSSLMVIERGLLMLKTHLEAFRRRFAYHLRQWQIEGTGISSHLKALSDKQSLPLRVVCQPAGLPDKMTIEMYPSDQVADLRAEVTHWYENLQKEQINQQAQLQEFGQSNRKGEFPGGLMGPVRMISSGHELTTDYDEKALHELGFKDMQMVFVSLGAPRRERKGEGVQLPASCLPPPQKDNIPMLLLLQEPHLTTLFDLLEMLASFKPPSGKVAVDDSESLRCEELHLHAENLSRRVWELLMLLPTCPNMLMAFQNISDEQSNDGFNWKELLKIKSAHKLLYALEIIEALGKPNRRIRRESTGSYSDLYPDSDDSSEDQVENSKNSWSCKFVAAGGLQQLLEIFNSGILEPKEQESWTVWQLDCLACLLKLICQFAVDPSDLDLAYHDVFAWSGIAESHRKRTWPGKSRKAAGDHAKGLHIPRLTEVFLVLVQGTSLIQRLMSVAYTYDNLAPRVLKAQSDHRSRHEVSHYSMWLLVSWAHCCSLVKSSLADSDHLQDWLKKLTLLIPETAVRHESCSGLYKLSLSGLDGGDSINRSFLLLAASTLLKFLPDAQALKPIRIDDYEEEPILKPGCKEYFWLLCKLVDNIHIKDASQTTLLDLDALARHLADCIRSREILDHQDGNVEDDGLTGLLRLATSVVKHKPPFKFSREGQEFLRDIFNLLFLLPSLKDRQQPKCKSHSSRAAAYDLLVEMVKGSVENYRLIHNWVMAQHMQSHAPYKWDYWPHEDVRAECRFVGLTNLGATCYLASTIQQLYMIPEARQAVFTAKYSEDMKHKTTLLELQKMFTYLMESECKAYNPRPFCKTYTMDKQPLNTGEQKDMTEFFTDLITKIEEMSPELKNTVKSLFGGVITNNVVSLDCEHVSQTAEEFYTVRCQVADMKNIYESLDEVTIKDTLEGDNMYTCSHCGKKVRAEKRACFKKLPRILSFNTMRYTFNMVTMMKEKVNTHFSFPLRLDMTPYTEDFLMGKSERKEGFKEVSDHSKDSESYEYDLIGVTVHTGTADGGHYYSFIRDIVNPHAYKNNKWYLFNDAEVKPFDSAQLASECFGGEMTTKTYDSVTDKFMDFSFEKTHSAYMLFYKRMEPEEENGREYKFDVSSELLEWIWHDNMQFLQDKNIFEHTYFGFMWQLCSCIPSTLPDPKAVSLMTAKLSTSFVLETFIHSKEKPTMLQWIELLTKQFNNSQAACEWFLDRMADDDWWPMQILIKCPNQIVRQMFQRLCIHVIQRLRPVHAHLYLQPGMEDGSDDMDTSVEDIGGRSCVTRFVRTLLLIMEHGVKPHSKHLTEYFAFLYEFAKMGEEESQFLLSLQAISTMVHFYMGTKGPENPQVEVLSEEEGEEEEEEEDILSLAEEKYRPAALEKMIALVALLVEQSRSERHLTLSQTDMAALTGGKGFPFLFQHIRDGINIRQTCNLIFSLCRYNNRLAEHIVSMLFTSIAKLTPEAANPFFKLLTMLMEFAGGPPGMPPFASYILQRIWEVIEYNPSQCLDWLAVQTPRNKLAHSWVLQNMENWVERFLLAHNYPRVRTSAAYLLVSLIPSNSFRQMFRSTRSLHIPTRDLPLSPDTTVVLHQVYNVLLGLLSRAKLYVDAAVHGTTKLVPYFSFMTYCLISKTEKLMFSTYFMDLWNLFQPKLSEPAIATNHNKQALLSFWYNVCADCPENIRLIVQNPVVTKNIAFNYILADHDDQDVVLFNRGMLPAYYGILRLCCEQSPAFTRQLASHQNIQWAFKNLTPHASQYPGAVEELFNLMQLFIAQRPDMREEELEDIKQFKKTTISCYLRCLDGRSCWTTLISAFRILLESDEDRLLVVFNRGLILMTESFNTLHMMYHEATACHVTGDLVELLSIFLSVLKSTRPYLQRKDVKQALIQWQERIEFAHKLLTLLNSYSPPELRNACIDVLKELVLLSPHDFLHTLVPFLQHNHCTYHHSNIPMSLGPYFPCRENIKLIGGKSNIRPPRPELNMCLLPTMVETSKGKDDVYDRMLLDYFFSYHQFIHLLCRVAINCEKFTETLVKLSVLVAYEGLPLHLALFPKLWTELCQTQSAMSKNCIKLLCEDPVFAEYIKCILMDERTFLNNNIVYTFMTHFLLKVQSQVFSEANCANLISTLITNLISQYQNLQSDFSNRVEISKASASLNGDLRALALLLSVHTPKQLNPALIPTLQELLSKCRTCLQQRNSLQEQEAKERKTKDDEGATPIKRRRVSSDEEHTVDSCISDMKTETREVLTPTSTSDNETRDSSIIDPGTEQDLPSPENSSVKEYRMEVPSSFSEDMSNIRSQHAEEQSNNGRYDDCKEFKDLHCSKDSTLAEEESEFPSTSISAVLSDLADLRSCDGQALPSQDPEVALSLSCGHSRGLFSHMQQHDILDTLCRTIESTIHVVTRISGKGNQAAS
Summary of the method: (§1)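 Labelled DUBs from HEK293T lysate were NeutrAvidin-enriched, digested with LysC and trypsin, and run by diaPASEF LC-MS/MS. Before that, each 495 µg sample in Tris/CHAPS/IGEPAL buffer with protease inhibitors was treated in triplicate with fragment at 200 µM or vehicle for 3 h, then with Biotin-Ahx-Ub-VS at 0.5 µM final for 1 h. Values are average log2 ratios of fragment over vehicle by unpaired t-test, based on global-median-normalised Spectronaut label-free quantities from proteins with ≥2 unique peptides.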

USP36 = molecular target: T1, USP36 (UniProt Q9P275)
T1 sequence (whole entry): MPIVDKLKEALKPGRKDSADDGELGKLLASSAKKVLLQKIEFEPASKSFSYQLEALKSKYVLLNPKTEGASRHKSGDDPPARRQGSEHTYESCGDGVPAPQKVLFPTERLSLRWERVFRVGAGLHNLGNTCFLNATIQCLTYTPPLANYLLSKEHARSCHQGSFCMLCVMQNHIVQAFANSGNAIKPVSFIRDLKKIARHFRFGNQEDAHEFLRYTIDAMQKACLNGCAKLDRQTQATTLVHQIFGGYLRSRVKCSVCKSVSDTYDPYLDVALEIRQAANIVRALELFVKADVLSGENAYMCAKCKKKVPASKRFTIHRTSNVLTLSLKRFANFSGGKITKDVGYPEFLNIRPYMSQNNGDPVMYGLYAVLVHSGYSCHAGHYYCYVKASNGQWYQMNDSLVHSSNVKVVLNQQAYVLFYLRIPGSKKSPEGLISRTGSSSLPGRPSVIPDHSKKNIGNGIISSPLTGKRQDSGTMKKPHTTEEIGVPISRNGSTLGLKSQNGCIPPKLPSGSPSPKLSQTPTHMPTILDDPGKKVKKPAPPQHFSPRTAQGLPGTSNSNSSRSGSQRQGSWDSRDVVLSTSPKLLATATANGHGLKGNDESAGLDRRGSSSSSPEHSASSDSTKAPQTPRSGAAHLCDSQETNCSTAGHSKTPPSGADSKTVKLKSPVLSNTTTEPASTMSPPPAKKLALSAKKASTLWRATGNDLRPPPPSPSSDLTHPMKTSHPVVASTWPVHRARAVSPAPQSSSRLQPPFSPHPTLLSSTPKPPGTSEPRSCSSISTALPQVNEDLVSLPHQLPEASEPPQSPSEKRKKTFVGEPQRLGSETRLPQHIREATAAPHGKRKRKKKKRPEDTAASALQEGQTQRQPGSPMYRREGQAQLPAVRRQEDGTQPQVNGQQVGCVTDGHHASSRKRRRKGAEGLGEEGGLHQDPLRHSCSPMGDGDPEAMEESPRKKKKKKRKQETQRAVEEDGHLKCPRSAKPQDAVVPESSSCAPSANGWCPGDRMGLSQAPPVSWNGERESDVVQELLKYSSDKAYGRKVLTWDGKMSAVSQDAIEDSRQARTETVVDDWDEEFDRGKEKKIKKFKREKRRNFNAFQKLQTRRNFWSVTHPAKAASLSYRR
Summary of the method: as §1

USP38 = molecular target: T2, USP38 (UniProt Q8NB14)
T2 sequence (whole entry): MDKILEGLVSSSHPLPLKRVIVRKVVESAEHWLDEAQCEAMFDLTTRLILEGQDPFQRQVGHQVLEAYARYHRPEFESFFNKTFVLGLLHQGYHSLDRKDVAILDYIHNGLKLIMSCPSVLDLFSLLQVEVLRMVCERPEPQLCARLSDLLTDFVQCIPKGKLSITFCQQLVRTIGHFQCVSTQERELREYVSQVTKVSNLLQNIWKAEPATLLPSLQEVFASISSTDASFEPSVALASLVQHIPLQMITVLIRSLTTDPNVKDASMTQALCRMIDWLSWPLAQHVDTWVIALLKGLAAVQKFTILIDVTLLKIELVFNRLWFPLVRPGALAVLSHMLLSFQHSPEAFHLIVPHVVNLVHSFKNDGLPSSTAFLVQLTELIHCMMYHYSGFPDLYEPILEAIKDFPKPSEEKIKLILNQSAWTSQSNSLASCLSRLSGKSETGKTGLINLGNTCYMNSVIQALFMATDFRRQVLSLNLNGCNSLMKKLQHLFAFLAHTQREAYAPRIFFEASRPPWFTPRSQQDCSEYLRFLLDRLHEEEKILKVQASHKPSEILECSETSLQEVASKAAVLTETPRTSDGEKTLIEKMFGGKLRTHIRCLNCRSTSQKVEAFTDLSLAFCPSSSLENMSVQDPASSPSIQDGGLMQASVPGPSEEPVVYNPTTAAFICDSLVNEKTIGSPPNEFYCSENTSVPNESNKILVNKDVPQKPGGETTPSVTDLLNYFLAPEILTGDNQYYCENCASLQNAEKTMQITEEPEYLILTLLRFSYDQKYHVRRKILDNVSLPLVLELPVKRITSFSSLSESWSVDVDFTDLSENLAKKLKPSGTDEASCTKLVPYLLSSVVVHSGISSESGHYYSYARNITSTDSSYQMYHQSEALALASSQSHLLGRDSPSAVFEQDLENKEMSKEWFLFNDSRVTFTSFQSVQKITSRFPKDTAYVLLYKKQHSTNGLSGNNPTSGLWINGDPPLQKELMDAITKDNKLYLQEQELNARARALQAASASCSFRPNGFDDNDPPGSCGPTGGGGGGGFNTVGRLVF
Summary of the method: as §1

USP39 = molecular target: T3, USP39 (UniProt Q53GS9)
T3 sequence (whole entry): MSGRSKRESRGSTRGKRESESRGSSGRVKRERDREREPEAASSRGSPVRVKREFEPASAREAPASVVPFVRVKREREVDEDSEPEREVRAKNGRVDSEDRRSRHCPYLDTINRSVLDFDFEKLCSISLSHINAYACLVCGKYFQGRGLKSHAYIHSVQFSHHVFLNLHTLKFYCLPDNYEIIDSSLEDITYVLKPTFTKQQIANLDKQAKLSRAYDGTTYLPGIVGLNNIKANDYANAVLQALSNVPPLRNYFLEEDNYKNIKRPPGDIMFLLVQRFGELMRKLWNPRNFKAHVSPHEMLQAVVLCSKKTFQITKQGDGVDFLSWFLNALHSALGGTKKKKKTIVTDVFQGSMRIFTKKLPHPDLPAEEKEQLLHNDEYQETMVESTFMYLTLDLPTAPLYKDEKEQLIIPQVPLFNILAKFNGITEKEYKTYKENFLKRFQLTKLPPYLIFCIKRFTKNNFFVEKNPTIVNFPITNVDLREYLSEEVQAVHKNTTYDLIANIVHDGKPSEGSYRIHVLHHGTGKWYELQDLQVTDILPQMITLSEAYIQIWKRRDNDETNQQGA
Summary of the method: as §1

USP4 = molecular target: T4, USP4 (UniProt Q13107)
T4 sequence (whole entry): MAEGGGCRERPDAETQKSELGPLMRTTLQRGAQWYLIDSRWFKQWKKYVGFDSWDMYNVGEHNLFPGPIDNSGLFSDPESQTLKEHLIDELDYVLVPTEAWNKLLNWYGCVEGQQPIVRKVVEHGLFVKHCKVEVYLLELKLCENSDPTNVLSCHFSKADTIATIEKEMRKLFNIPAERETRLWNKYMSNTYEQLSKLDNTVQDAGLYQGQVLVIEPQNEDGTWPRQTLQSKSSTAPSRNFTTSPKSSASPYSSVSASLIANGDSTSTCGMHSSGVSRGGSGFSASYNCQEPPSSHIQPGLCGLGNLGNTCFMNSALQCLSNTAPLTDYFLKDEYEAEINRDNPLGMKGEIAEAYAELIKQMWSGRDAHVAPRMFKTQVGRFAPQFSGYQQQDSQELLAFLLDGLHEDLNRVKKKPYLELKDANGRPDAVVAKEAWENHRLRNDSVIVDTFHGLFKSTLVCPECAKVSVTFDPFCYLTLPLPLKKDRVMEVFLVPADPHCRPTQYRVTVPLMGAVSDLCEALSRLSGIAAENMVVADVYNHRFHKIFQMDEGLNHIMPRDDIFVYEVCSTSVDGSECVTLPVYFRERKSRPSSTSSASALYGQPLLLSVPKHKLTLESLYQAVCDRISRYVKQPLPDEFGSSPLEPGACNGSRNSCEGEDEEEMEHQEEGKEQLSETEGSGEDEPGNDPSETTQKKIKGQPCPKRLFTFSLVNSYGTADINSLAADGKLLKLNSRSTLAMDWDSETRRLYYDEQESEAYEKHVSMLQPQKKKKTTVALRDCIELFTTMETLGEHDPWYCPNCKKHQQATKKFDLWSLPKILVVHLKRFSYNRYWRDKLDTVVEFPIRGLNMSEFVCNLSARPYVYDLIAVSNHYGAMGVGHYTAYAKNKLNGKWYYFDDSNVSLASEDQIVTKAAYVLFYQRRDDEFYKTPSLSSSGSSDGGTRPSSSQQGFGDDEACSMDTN
Summary of the method: as §1

Measured: log2 ratio of Biotin-Ahx-Ub-VS probe labelling

Cl.O=C(CCl)N1CCc2ncncc2C1
inactive: USP34 -0.136 | USP36 0.0811 | USP38 -0.0489 | USP39 0.321 | USP4 -0.201
